Assay results published in publication PMC5700166.
Where a chain is given by its changes, count along the chain named.

Tests used:
Assay in all cases: protein-binding microarray (PBM); PBM: ~300 nM protein, 6 mM HEPES pH 7.8, 80 mM KCl, 0.5 mM EDTA, 0.5 mM EGTA, 6% glycerol, 35 ng/ul poly-dIdC, 1% milk, 1 h, room temperature; Ap Aiptasia and Nv Nematostella (sea anemones) / Co Capsaspora / Aq Amphimedon (sponge) / Dm Drosophila / Hu human; RHD is the Rel homology domain; high values mean tight binding
Settings in all cases: dsDNA, one strand shown
[1] = biological target: T1, GST-Ap-NF-kB RHD (Exaiptasia pallida (Aiptasia), UniProt A0A913YAJ5 2-422)
T1 sequence: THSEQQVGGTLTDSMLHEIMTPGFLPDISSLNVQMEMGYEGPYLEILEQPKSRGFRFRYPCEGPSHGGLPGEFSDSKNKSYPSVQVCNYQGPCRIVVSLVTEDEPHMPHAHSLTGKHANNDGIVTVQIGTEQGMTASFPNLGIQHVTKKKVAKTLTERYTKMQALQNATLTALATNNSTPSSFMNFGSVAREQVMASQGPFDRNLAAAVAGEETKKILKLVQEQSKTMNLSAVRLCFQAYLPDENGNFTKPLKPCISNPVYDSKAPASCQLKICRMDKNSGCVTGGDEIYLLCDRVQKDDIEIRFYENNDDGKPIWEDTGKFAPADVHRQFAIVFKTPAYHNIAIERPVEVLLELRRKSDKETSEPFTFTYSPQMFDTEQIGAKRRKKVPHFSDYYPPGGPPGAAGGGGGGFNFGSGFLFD

[2] = biological target: T2, GST-Nv-NF-kB (Cys allele) (Nematostella vectensis, UniProt E5G601 2-411)
T2 sequence: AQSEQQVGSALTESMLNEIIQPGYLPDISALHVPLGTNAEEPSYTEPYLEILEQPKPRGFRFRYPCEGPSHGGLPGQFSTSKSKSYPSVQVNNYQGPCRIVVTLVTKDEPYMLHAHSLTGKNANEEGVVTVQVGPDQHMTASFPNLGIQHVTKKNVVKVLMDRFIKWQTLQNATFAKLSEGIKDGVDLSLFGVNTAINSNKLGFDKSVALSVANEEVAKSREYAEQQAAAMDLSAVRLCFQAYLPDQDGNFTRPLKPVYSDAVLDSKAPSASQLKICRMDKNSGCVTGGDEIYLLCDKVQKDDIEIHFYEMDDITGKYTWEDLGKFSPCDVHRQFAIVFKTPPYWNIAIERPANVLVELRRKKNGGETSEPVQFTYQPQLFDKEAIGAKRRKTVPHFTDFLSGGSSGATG

[3] = biological target: T3, GST-Nv-NF-kB (Ser allele) (Nematostella vectensis, UniProt A7UNT2 2-411)
T3 sequence: T2 sequence with Q21R, C66S, S207N, E215Q, V217A, E225K, A268E, D399E

[4] = biological target: T4, GST-Co-NF-kB (Capsaspora owczarzaki, UniProt F1ARL5 200-546)
T4 sequence: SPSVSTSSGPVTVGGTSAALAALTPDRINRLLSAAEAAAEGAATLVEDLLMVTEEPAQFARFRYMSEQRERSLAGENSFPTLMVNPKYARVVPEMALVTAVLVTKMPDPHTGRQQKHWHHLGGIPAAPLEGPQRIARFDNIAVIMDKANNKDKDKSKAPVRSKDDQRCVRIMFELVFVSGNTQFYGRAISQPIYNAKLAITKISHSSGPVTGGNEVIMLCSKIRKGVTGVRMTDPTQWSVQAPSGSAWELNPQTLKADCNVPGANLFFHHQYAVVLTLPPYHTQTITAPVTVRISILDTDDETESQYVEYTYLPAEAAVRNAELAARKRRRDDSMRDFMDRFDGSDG

[5] = biological target: T5, GST-Dm-Relish (Drosophila melanogaster, UniProt Q94527 99-473)
T5 sequence: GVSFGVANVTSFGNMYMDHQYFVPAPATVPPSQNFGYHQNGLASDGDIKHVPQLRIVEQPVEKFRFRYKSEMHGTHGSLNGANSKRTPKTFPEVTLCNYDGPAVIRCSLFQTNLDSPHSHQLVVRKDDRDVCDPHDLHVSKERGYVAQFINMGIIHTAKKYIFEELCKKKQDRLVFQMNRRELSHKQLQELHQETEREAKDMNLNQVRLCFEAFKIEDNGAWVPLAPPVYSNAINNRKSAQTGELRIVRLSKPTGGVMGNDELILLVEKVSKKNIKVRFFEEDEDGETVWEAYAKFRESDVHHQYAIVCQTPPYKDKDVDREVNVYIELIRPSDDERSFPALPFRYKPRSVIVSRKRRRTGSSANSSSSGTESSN

[6] = biological target: T6, GST-Aq-NF-kB (Amphimedon queenslandica, UniProt A9Y5G7 2-389)
T6 sequence: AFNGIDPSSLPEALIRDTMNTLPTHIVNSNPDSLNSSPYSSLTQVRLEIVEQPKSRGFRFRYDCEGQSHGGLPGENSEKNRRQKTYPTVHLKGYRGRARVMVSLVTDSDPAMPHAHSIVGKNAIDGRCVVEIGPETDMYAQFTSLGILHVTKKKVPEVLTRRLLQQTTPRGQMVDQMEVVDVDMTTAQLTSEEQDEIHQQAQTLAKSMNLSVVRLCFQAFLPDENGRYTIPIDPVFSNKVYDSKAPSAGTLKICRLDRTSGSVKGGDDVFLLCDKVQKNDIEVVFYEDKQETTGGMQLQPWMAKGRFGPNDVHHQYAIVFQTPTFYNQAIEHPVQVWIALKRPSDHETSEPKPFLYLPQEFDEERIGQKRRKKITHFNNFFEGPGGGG

[7] = biological target: GST-Hu-p50 (Homo sapiens, UniProt P19838 7-356)
GST-Hu-p50, sequence (P19838 7-356): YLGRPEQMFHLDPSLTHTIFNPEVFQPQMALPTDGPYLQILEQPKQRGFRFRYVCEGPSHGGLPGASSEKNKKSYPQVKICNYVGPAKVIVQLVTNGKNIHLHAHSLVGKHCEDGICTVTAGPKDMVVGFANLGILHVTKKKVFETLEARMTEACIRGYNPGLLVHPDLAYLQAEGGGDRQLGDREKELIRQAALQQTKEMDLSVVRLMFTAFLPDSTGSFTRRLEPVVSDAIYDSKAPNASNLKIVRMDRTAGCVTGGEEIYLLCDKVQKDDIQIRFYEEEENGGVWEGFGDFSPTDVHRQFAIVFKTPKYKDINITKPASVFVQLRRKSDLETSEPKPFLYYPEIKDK

Sequence	binding signal [1]	binding signal [2]	binding signal [3]	binding signal [4]	binding signal [5]	binding signal [6]	binding signal [7]
CCGATTAACATCACAACTTTCCCTGATGTTAATCGGGTCTTGATTCGCTTGACGCTGCTG	3.73 z-score	5.95 z-score	6.13 z-score	4.34 z-score	2.04 z-score	5.94 z-score	4.21 z-score
CCGATTAACATCAATAACCCCCCTGATGTTAATCGGGTCTTGATTCGCTTGACGCTGCTG	6.33 z-score	5.55 z-score	5.48 z-score	4.7 z-score	8.07 z-score	6.46 z-score	5.76 z-score
CCGATTAACATCAGGGGATTCACTGATGTTAATCGGGTCTTGATTCGCTTGACGCTGCTG	7.47 z-score	7.31 z-score	7.91 z-score	3.35 z-score	10.3 z-score	6.42 z-score	6.59 z-score
CCGATTAACATCACGGGGATCCCTGATGTTAATCGGGTCTTGATTCGCTTGACGCTGCTG	8.72 z-score	5.48 z-score	5.51 z-score	4.27 z-score	9.65 z-score	5.88 z-score	4.51 z-score
CCGATTAACATCAGGGGGGTAGATGATGTTAATCGGGTCTTGATTCGCTTGACGCTGCTG	4.07 z-score	3.34 z-score	3.24 z-score	5.47 z-score	3.11 z-score	3.59 z-score	3.2 z-score
CCGATTAACATCAAAAATCCCCCTGATGTTAATCGGGTCTTGATTCGCTTGACGCTGCTG	11.1 z-score	11.4 z-score	12.8 z-score	8.5 z-score	10.1 z-score	9.28 z-score	8.05 z-score
CCGATTAACATCAAAATACCCCGTGATGTTAATCGGGTCTTGATTCGCTTGACGCTGCTG	6.29 z-score	5.39 z-score	5.69 z-score	5.77 z-score	5.44 z-score	5.69 z-score	5.49 z-score
CCGATTAACATCAGGGGGAATAATGATGTTAATCGGGTCTTGATTCGCTTGACGCTGCTG	7.08 z-score	7.85 z-score	8.87 z-score	10.1 z-score	4.96 z-score	5.33 z-score	6.75 z-score
